Records with an inconclusive call do not appear. Active and inactive are the calls of the source. How the source made its calls, unless noted: active means hit-call score of the fitted dose curve at least 0.9, where 1 is the maximum; inactive means score below 0.9.

Assay [1] concerns the target Estrogen-related receptor gamma (Homo sapiens) (UniProt P62508). The assay is described as follows: ATG_ERRg_TRANS: Attagene TRANS-FACTORIAL HepG2 Assay for human Estrogen-Related Receptor gamma (ERRg) (AID 2282977; active means hit-call score of the fitted dose curve at least 0.9, where 1 is the maximum;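 further: hits increase reporter signal over DMSO so potencies reflect activators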). Particulars: HepG2 Attagene TRANS reporter, ERRg transactivation. An outline of the steps:
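Exogenous NR-Gal4 chimera activity was assessed in HepG2 cells bearing transfected GAL4-UAS reporters. After 24 h dosing, total RNA underwent RT-PCR, fluorescent primer extension and HpaI digestion before capillary electrophoresis, with gain of signal scored against DMSO.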

In assay [2] the target is Glucocorticoid receptor (Homo sapiens) (UniProt P04150). The assay is described as follows: ATG_GR_TRANS: Attagene TRANS-FACTORIAL HepG2 Assay for human Glucocorticoid Receptor (GR) (AID 2282978; active means hit-call score of the fitted dose curve at least 0.9, where 1 is the maximum;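 further: activators score as hits since higher reporter transcript over DMSO is fitted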). Conditions: HepG2 Attagene TRANS GR reporter, mRNA transcription. An outline of the steps:
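Multiplexed TRANS reporter system, HepG2; 24 h exposure; RNA → oligo(dT) RT → reporter-specific PCR → 6-FAM primer extension → HpaI cut → CE fluorescence. Gain-of-signal vs DMSO.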

Assay [3] in a line: ATG_M_06_TRANS: Attagene TRANS-FACTORIAL HepG2 Assay for M06 Transcription Factor (Internal Marker) (AID 2282983; active means hit-call score of the fitted dose curve at least 0.9, where 1 is the maximum;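 further: reporter transcript level by RT-PCR then capillary electrophoresis fluorescence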). Particulars: HepG2 Attagene TRANS M06 internal marker reporter. The method, boiled down:
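Multi-reporter-transfected HepG2, 24 h treatment; reporter transcripts quantified via RT-PCR, primer-extension labelling and CE. DMSO-normalized gain-of-signal fit.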

The target of assay [4] is Transcriptional activator Myb (Homo sapiens) (UniProt P10242). The assay is described as follows: ATG_Myb_CIS: Attagene CIS-FACTORIAL HepG2 Assay for human Myeloblastosis (Myb) Proto-Oncogene Transcription Factor (AID 2282986). Conditions: HepG2 Attagene CIS-FACTORIAL Myb reporter transcription; actives raise or lower the signal. An outline of the steps:
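Endogenous transcription factor activity at a Myb-responsive cis element is reported in human liver HepG2 cells after 24 h chemical treatment. Reporter mRNA is detected by RT-PCR and capillary electrophoresis fluorescence, with DMSO as baseline.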

Assay [5] concerns the target Nuclear respiratory factor 1 (Homo sapiens) (UniProt Q16656). Briefly: ATG_NRF1_CIS: Attagene CIS-FACTORIAL HepG2 Assay for human Nuclear Respiratory Factor 1 (NRF1) Orphan Gene (AID 2282987). Particulars: HepG2 NRF1 cis-element reporter, Attagene multiplex; actives raise or lower the signal. An outline of the steps: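 Human hepatoma HepG2 cells carrying transfected promoter-regulated reporter units were incubated with test chemicals for 24 h. Reporter transcripts were measured by RT-PCR plus capillary electrophoresis, and endpoints derived by bidirectional fitting with DMSO as baseline.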

In assay [6] the target is Myc proto-oncogene protein (Homo sapiens) (UniProt P01106). Briefly: ATG_Myc_CIS: Attagene CIS-FACTORIAL HepG2 Assay for human Myelocytomatosis (Myc) Proto-Oncogene Transcription Factor (AID 2282990). Conditions: HepG2, Attagene cis-reporter transcription factor activity; actives raise or lower the signal. An outline of the steps:
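HepG2, transient MRTU transfection (cis promoters, endogenous TFs); 24 h dosing; TriZol RNA → oligo(dT) RT → PCR → 6-FAM primer extension → HpaI cut → CE. Bidirectional fit vs DMSO.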

Assay [7] in a line: ATG_NF_kB_CIS: Attagene CIS-FACTORIAL HepG2 Assay for human Nuclear Factor Kappa B (NF-kB) (AID 2282991). Particulars: HepG2 Attagene cis-factorial NF-kB reporter mRNA; actives raise or lower the signal. The method, boiled down: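 Multiplexed cis-reporter assay in transiently transfected HepG2. 24 h treatment; RNA isolated, RT-PCR, labelled fragments resolved by CE. DMSO baseline.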

A short description of assay [8]: ATG_NRF2_ARE_CIS: Attagene CIS-FACTORIAL HepG2 Assay for human Nuclear Factor Erythroid 2 Related Factor 2 (NFR2) response to Antioxidant Response Elements (ARE) (AID 2282992).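 On AC50: reporter mRNA level measured by RT-PCR and capillary electrophoresis fluorescence.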 Conditions: HepG2 Attagene ARE/NRF2 reporter, transcription factor activity; actives raise or lower the signal. The method, boiled down: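 Endogenous transcription factor activity in human liver HepG2 cells is tracked via a cis-element-driven reporter within a multiplexed set. mRNA induction is read by RT-PCR and capillary electrophoresis after 24 h, with DMSO as baseline.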

Assay [9] is described as follows: ATG_Oct_MLP_CIS: Attagene CIS-FACTORIAL HepG2 Assay for human Octamer-Binding Transcription Factor (Oct) (AID 2282993). Conditions: HepG2 Attagene cis-factorial Oct reporter, mRNA; actives raise or lower the signal. An outline of the steps: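 Transient MRTU transfection of HepG2 → 24 h compound treatment → RNA isolation, reverse transcription, PCR → 6-FAM primer extension, HpaI digest → capillary electrophoresis. Activity fitted both directions against DMSO.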

The target in assay [10] is Cellular tumor antigen p53 (Homo sapiens) (UniProt P04637). Briefly: ATG_p53_CIS: Attagene CIS-FACTORIAL HepG2 Assay for human p53 Transcription Factor (AID 2282994). Particulars: HepG2 p53 cis-element reporter, Attagene mRNA; actives raise or lower the signal. The method, boiled down: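 Steps: transfect HepG2 with multiplexed cis reporter constructs; dose chemicals 24 h; extract RNA, reverse-transcribe, PCR-amplify reporter sequences; FAM-label, HpaI-digest, resolve fragments by CE. Activity fitted both directions relative to DMSO.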

In assay [11] the target is Oxysterols receptor LXR-alpha (Homo sapiens) (UniProt Q13133). Briefly: ATG_LXRa_TRANS: Attagene TRANS-FACTORIAL HepG2 Assay for human Liver X Receptor alpha (LXRa) (AID 2282980; active means hit-call score of the fitted dose curve at least 0.9, where 1 is the maximum). Conditions: HepG2 Attagene TRANS reporter, LXRa transactivation. The method, boiled down:
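In this multiplexed TRANS system, compounds act on HepG2 cells carrying GAL4-UAS reporter units and a receptor-GAL4 fusion for 24 h. Induced reporter RNA is amplified, fluorescently labelled and sized by capillary electrophoresis, with DMSO as baseline.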

The target in assay [12] is Oxysterols receptor LXR-beta (Homo sapiens) (UniProt P55055). The assay is described as follows: ATG_LXRb_TRANS: Attagene TRANS-FACTORIAL HepG2 Assay for human Liver X Receptor beta (LXRb) (AID 2282981; active means hit-call score of the fitted dose curve at least 0.9, where 1 is the maximum). Conditions: HepG2 Attagene TRANS GAL4-LXRb reporter, mRNA. The method, boiled down:
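After 24 h of chemical treatment, transfected HepG2 cells yield total RNA; reporter cDNA is PCR-amplified, FAM-labelled, HpaI-cut and run on capillary electrophoresis. Signal reflects chimeric LXRb-Gal4 activity on GAL4-UAS reporters.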

In assay [13] the target is Nuclear receptor subfamily 4 group A member 2 (Homo sapiens) (UniProt P43354). The assay is described as follows: ATG_NURR1_TRANS: Attagene TRANS-FACTORIAL HepG2 Assay for human Nuclear Receptor Related Protein 1 (NURR1) (AID 2282985; active means hit-call score of the fitted dose curve at least 0.9, where 1 is the maximum). Particulars: HepG2 Attagene TRANS reporter, mRNA readout. An outline of the steps:
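Measures transcriptional activation by an exogenous NR-Gal4 chimera in transfected HepG2 liver cells. After 24 h, reporter RNA is reverse-transcribed, amplified and resolved by capillary electrophoresis; DMSO defines baseline.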

Assay [14] in a line: ATG_NFI_CIS: Attagene CIS-FACTORIAL HepG2 Assay for human Nuclear Factor I (NFI) (AID 2282989). Particulars: HepG2 cis-regulatory reporter, NFI response element transcription; actives raise or lower the signal. The method, boiled down: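 Transient MRTU transfection of HepG2 → 24 h chemical dosing → total RNA, oligo(dT) RT → PCR, 6-FAM primer extension, HpaI cut → capillary electrophoresis. Endpoint fitted bidirectionally relative to DMSO.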

In assay [15] the target is Bile acid receptor (Homo sapiens) (UniProt Q96RI1). Briefly: ATG_FXR_TRANS: Attagene TRANS-FACTORIAL HepG2 Assay for Farnesoid X Receptor (FXR) (AID 2282979; active means hit-call score of the fitted dose curve at least 0.9, where 1 is the maximum;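 further: hits raise reporter mRNA above DMSO so AC50 marks FXR activation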). Conditions: HepG2 Attagene TRANS FXR-GAL4 reporter transcription. An outline of the steps:
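After 24 h chemical treatment of transfected HepG2 cells, GAL4-UAS reporter transcripts driven by an exogenous FXR-GAL4 fusion were measured by RT-PCR and capillary electrophoresis. Increases over DMSO were fitted.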

A short description of assay [16]: ATG_M_32_TRANS: Attagene TRANS-FACTORIAL HepG2 Assay for M32 Transcription Factor (Internal Marker) (AID 2282984; active means hit-call score of the fitted dose curve at least 0.9, where 1 is the maximum;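 further: transcript level of a background control reporter unit measured by RT-PCR and capillary electrophoresis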). Conditions: HepG2 Attagene TRANS M32 internal marker reporter. An outline of the steps:
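Cell-based TRANS-format assay in HepG2: exogenous chimeric GAL4 reporter units transiently expressed, compounds applied 24 h. Reporter mRNA detected by RT-PCR plus capillary electrophoresis; this readout is an internal background marker.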

Assay [17] deals with Hepatocyte nuclear factor 4-alpha (Homo sapiens) (UniProt P41235). The assay is described as follows: ATG_HNF4a_TRANS: Attagene TRANS-FACTORIAL HepG2 Assay for human Hepatocyte Nuclear Factor 4 alpha (HNF4a) (AID 2282982; active means hit-call score of the fitted dose curve at least 0.9, where 1 is the maximum). Particulars: HepG2 HNF4a transactivation reporter, mRNA readout. The method, boiled down:
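Multiplexed reporter assay: transfected HepG2, 24 h exposure, total RNA → oligo(dT) RT → PCR → 6-FAM extension → HpaI digest → CE fluorescence. DMSO = negative control.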

Chain of Cellular tumor antigen p53 (Homo sapiens) (P04637 whole entry, looked up, the tested form may be a part): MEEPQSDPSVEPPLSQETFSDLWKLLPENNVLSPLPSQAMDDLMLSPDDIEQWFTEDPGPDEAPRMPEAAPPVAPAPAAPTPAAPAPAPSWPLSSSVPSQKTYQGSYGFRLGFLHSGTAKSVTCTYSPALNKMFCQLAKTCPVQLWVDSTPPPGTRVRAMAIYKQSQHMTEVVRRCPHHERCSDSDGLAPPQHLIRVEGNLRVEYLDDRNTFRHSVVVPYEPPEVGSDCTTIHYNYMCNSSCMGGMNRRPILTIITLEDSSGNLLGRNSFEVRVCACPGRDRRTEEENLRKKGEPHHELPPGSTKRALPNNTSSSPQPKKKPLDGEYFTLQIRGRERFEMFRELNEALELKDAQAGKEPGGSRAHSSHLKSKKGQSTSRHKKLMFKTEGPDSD
Chain of Glucocorticoid receptor (Homo sapiens) (P04150 whole entry, looked up): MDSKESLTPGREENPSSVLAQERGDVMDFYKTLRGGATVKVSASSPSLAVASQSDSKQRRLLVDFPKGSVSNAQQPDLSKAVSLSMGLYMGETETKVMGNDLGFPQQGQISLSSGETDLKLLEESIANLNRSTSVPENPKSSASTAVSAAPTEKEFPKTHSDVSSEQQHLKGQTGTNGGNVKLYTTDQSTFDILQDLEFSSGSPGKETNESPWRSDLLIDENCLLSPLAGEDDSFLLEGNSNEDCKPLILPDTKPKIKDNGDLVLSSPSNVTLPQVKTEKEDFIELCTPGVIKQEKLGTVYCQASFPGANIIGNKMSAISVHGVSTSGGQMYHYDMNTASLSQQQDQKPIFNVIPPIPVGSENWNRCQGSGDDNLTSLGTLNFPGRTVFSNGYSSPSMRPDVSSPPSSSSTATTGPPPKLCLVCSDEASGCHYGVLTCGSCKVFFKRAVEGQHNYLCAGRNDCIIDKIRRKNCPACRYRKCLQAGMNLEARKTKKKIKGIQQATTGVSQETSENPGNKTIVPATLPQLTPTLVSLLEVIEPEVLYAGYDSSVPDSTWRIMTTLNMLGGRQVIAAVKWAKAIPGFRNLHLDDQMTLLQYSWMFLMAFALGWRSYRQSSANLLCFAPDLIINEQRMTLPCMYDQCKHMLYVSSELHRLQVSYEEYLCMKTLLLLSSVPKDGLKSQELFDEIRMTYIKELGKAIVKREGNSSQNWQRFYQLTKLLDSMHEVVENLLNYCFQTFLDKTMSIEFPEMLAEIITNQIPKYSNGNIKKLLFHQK
Chain of Oxysterols receptor LXR-beta (Homo sapiens) (P55055 whole entry, looked up, the tested form may be a part): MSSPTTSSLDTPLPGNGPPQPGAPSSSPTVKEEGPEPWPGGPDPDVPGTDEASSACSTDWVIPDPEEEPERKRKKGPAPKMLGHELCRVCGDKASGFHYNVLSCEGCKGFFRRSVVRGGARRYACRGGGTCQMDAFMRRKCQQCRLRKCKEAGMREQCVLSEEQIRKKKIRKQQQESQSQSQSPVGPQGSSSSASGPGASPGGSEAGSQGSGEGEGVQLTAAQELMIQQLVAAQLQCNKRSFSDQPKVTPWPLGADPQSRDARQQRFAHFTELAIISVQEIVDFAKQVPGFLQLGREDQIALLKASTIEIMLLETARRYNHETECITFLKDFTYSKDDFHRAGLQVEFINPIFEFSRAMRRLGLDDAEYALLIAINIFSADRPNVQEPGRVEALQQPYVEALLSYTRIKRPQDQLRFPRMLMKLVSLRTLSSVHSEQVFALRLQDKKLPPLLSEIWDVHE
Chain of Myc proto-oncogene protein (Homo sapiens) (P01106 whole entry, looked up): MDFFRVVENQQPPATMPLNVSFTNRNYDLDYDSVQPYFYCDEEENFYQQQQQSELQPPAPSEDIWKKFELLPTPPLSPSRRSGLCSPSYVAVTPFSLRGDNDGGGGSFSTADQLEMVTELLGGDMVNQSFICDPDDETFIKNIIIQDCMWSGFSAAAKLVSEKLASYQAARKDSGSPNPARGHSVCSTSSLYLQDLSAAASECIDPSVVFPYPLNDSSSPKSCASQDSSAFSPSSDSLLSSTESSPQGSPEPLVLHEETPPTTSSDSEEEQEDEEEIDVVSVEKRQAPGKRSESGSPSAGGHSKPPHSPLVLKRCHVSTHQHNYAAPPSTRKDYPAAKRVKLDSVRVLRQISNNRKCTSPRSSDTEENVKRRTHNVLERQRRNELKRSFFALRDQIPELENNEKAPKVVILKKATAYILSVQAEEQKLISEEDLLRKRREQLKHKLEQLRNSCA
Chain of Nuclear respiratory factor 1 (Homo sapiens) (Q16656 whole entry, looked up): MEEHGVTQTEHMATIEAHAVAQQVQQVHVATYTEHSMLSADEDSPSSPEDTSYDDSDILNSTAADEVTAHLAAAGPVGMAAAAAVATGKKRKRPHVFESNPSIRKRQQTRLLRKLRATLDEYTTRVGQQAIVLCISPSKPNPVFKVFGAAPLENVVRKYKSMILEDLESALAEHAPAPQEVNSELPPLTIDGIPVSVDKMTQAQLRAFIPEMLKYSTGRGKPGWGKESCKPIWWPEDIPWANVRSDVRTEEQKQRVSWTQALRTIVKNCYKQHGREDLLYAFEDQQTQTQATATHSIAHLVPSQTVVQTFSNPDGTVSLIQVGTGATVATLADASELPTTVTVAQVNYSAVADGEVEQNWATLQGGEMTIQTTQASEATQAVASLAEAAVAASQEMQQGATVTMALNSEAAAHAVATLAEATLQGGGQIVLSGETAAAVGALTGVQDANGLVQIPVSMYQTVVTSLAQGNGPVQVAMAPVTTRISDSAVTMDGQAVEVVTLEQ
Chain of Transcriptional activator Myb (Homo sapiens) (P10242 whole entry, looked up): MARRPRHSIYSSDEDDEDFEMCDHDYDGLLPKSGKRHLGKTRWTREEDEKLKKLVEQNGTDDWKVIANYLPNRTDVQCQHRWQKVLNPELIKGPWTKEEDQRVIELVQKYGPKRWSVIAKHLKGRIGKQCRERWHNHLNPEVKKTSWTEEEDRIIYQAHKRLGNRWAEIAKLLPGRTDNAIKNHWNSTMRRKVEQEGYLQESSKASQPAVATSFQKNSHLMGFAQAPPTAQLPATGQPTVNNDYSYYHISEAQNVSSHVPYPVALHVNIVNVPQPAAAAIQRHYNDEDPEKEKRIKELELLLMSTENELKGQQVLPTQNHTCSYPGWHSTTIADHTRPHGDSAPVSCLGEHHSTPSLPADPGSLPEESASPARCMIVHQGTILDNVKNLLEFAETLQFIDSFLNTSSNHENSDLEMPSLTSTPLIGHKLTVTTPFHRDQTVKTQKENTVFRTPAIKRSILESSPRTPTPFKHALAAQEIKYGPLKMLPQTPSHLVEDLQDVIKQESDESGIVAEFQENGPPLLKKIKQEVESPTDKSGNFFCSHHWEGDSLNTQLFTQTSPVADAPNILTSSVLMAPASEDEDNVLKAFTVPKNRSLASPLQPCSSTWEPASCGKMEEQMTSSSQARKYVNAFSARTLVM
Chain of Nuclear receptor subfamily 4 group A member 2 (Homo sapiens) (P43354 whole entry, looked up, the tested form may be a part): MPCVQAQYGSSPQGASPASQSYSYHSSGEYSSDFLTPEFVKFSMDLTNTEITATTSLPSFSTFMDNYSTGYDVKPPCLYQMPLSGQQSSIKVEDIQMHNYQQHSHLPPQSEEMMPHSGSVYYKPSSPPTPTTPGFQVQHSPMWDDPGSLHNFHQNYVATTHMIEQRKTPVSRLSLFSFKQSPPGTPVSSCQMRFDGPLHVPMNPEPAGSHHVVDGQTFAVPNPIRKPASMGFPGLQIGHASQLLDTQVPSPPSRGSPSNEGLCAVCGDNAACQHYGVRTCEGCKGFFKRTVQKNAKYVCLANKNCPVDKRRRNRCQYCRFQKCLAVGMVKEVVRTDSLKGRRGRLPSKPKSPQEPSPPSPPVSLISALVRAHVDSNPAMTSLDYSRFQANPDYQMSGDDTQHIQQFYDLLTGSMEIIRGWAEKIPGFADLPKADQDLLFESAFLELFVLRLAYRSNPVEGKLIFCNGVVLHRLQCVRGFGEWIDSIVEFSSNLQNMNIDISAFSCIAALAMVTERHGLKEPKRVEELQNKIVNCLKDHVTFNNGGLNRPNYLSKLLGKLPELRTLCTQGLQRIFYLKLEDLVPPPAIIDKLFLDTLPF
Chain of Estrogen-related receptor gamma (Homo sapiens) (P62508 whole entry, looked up, the tested form may be a part): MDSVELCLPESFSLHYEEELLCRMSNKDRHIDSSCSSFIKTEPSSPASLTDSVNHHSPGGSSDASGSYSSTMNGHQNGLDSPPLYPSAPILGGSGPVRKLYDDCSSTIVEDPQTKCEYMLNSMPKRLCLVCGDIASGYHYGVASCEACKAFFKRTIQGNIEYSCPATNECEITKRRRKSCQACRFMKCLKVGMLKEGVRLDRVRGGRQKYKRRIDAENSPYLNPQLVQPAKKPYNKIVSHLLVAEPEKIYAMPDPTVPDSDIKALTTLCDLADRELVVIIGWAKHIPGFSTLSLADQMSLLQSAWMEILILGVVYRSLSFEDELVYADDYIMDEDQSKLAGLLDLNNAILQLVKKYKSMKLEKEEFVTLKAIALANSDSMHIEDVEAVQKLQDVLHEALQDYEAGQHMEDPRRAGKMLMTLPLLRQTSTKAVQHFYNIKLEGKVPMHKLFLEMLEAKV
Chain of Hepatocyte nuclear factor 4-alpha (Homo sapiens) (P41235 whole entry, looked up): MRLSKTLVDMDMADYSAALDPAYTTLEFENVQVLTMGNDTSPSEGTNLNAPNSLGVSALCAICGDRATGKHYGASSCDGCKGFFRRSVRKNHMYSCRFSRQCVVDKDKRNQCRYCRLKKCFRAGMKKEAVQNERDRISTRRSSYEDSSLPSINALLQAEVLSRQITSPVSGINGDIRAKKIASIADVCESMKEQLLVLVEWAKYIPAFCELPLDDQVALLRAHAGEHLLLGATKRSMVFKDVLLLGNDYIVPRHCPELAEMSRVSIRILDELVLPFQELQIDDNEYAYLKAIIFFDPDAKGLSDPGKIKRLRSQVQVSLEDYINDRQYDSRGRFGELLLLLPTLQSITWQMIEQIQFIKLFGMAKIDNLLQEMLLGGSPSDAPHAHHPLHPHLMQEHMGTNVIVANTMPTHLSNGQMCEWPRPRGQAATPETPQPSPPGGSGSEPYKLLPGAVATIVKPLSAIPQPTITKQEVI

For `CCCCC(CC)COCCO` (centres undefined), the result in assay [1], in assay [2], in assay [3], in assay [4], in assay [5] and in assay [6] was inactive. Further, the call in assay [7], in assay [8], in assay [9] and in [10] was inactive.

As to `N#CCCCC(C#N)CCC#N` (centres undefined), the result in assay [1], in [11], in [12], in [3], in [13] and in [5] was inactive. The call in assay [14], in assay [6], in assay [7] and in assay [9] was inactive.

`Brc1cc(Br)cc(Br)c1`: the result in assay [1], in [2], in assay [15], in assay [12], in assay [16] and in assay [13] was inactive. The call in assay [4], in assay [5], in assay [14], in [6], in assay [7] and in [9] was inactive. Besides, the outcome in assay [10] was inactive.

For `Cc1cc(O)c2c(c1)C(=O)c1cc(O)cc(O)c1C2=O`, the compound was classed as inactive in assay [1], in assay [11], in assay [12], in assay [17], in [3] and in assay [13]. Besides, the compound was called inactive in assay [4], in assay [5] and in [10]. Besides, the AC50 in [14] was 8.34 µM (active); in assay [7], 17.4 µM (active); in [8] it was 4.77 µM (active); in assay [9] it was 8.59 µM (active).

For the compound `CC(C)OB(OC(C)C)OC(C)C`, the call in assay [1], in assay [2], in assay [15], in [12], in [17] and in [13] was inactive. For the same compound, the call in assay [4], in assay [5], in assay [14], in [7], in assay [8] and in assay [9] was inactive. Also, in [10], the result was inactive.

(Values after PubChem BioAssay (EPA / NIEHS).)
